This passage reports growth results from PubChem BioAssay (NCI).

The structures appear in SMILES notation. Where “and” joins values, the source holds several entries; their conditions need not be identical. Equal entries are not always repeated. This is part of a sample that, as a whole, favours compounds with a hit. Of some 83,000 tested, about 20% had one in any assay.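 Activity criterion: percent growth below 10, measured after cells in 96-well plates were exposed to a single compound concentration for 48 hours.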 A number with no mark means an inactive call. Calls of active or inactive are those of the source.

In this experiment the test system is HL-60(TB) leukemia. Nature of the experiment: NCI-60 one-dose screen, 48 h (100 = growth as untreated, 0 = no growth, -100 = all killed). To be noted: 10 µM unless noted.
For `COc1ccc(C2=Nc3c/c(=C\c4c(O)[nH]c5ccc(Cl)cc45)ccc3=N2)cc1`, the growth is 6.79% (active). For the molecule `COc1ccc(/C(C#N)=C/c2ccccn2)cc1`, the growth is 91.8% and 78.1%. In the case of `O=C(/C(=C\c1ccc([N+](=O)[O-])cc1)S(=O)Cc1ccc(Cl)cc1)c1ccc(Cl)cc1` (centres undefined), the growth was 59.4%.

For the molecule `O=S(=O)(Nc1ncccn1)c1ccc(NC2Nc3nc4ccccc4nc3S2)cc1` (centres undefined), the growth was 101%. As to `CCN1CCN(c2cc(C(=O)Nc3nc(-c4cc(OC)c(OC)c(OC)c4)cs3)cc(C(F)(F)F)c2)CC1`, the growth is 41.4%.

Regarding `CC[C@@]1(O)C(=O)OCc2c1cc1n(c2=O)Cc2cc3c(CN(C)C)c(O)ccc3nc2-1`, the growth was -7.06% (active) and -36.1% (active). For the molecule `COC(=O)CNC(=O)[C@@H](OC)[C@@H]1Cc2cc3cc(OC4CC(OC5CC(O)C(O)C(C)O5)C(O)C(C)O4)c(C)c(O)c3c(O)c2C(=O)[C@H]1OC1CC(OC2CC(OC3CC(C)(O)C(O)C(C)O3)C(O)C(C)O2)C(O)C(C)O1` (some centres undefined), the growth is 41%.

For `O=C(Cn1cc(CN2C(=O)c3ccccc3S2(=O)=O)nn1)Nc1nc2ccccc2s1`, the growth is 113%. Take `CN1C(=O)CNC(=O)[C@H](NC(=O)c2nc3ccccc3cc2O)CSSC[C@H]1C(=O)NCCCc1nc2ccccc2cc1O`: the growth is -44.3% (active). To `CC1=C([Se]CC(OC(=O)CC[Se]c2ccccc2)C(=O)NCCCCCC(=O)OCc2ccccc2)C(=O)c2ccccc2C1=O` (centres undefined) belongs 15.5%.

Take `O=c1oc2cc(OS(=O)(=O)c3ccccc3)c(Cl)cc2c2c1CCCCCC2`: the growth is 87.6%. Next, `O=C(CCl)N(O)c1ccc(/C=C/c2ccccc2)cc1`: 69.4% and 51%. Regarding `CC(=O)N1c2ccccc2NC2=C(C(=O)N(Cc3ccccc3)C2(C)C)C1c1ccco1` (centres undefined), the growth is 9.63% (active). Next, `CN(C)CCNC(=O)n1cc(-c2ccncc2)c(-c2cc(O)cc(Cl)c2)n1`: 87.1%; `COc1cc(CN2CCC(N3CCCC3=O)c3ccccc32)cc(OC)c1OC` (centres undefined): 56.4%.

On to `COc1ccc2c(Nc3ccc(NS(C)(=O)=O)cc3)c3ccccc3nc2c1`, for which the growth was -8.29% (active). To `O=C(NCCCCNC(=O)OCc1ccc2c(Cl)cc(Cl)c(O)c2n1)OCc1ccc2c(Cl)cc(Cl)c(O)c2n1` belongs -49.2% (active); to `Nc1ccc(S(=O)(=O)c2ccc(Cl)cc2)cc1`, 100%; to `COc1ccc(-c2n[nH]nc2-c2cc(OC)c(OC)c(OC)c2)cc1`, -8.64% (active). With `COc1cc2nc(-c3ccc(C(F)(F)F)cc3)cc(OCCN3CCCC3)c2cc1OC`, the growth is 66.8%. To `O=C(Nc1ccc(OS(=O)(=O)c2ccccc2)cc1)C12CC3CC(CC(C3)C1)C2` belongs 37.3%; to `CCCCOc1ccc(Nc2cc(Cl)ccc2C(=O)O)cn1`, 87.2% and 103%; to `Nc1cccc(-c2nc3sccn3c2-c2ccnc(NCCNS(=O)(=O)c3ccc(C(F)(F)F)cc3)n2)c1`, 89.1%. To `COc1ccc2c(c1)nnn1c3ncccc3c(N=O)c21` belongs -39.8% (active); to `Cc1ccncc1NC=O`, 105%. To `O=C(Nc1cccc2[nH]c(C(F)(F)F)nc12)c1cc(Cl)ccc1Cl` belongs 36.4%; to `CC1(C)CC2(C)CC(=O)C1C(C(=O)O)C2C(=O)O` (centres undefined), 97.9%. Turning to `O=C(O)COCC(=O)O`, the growth was 102%.

Turning to `[2H]c1nc(Nc2ncc3cc(C(=O)N(C)C)n(C4CCCC4)c3n2)c([2H])c([2H])c1N1C([2H])([2H])C([2H])([2H])NC([2H])([2H])C1([2H])[2H]`, the growth was 14.6%. Take `O=C1N/C(=N\c2nnc(-c3ccc(O)cc3)s2)S/C1=C\c1ccccc1O`: the growth is 104%.

In the case of `CC[C@@H]1NC(=O)[C@@H]2CCCCN2C(=O)[C@@H]2CCCN2C(=O)[C@@H](NC(=O)[C@H](Cc2cc(F)cc(F)c2)NC(=O)Nc2ccc(C3CC3)cc2F)[C@H](C)OC(=O)[C@@H]2C[C@@H](C)CN2C1=O`, the growth was 5.69% (active).

As for `CCCCCCCCn1ccc2cc(NC(=O)Cn3cc(CN4CCCCC4)nn3)ccc21`, the growth is -18.7% (active). Consider `CC(=O)OC1CC2C(C)(C)OC3CC(=O)OCC32C2CCC3(C)C(=CCC3c3ccoc3)C12C` (centres undefined), for which the growth was 116%. As to `C=CC(=O)N1CCC[C@H](n2c(=O)n(-c3ccc(Oc4ccccc4)cc3)c3c(N)ncnc32)C1`, the growth was 92.4%.
